From PubChem BioAssay (NCI)
About 83,000 compounds went through this panel and 20% of them were active in at least one assay; those are over-represented in the sample as a whole.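 The test compound was applied at a single concentration to cells in 96-well plates for 48 hours, and percent growth was recorded.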 A number with no mark means an inactive call. Activity calls are given as the source filed them. Rule for the calls: active = growth percent below 10; inactive = the rest.

Experiments:
Assay in all cases: NCI-60 one-dose screen, 48 h (100 = growth as untreated, 0 = no growth, -100 = all killed)
Settings in all cases: 10 µM unless noted
[1] = tested on: NCI-H23 lung
[2] = tested on: NCI-H226 lung
[3] = tested on: NCI-H322M lung
[4] = tested on: HOP-62 NSCLC
[5] = tested on: NCI-H460 lung
[6] = tested on: HOP-92 NSCLC
[7] = tested on: NCI-H522 lung
[8] = tested on: A549/ATCC NSCLC
[9] = tested on: 786-0 renal
[10] = tested on: COLO 205 colon
[11] = tested on: DU-145 prostate
[12] = tested on: K-562 leukemia
[13] = tested on: MALME-3M melanoma
[14] = tested on: MDA-MB-231 breast
[15] = tested on: RXF 393 renal
[16] = tested on: SF-268 CNS
[17] = tested on: SF-295 CNS
[18] = tested on: SF-539 CNS
[19] = tested on: UACC-257 melanoma
[20] = tested on: M14 melanoma

| Compound | growth [1] | growth [2] [%] | growth [3] [%] | growth [4] [%] | growth [5] [%] | growth [6] [%] | growth [7] [%] | growth [8] [%] | growth [9] [%] | growth [10] | growth [11] [%] | growth [12] [%] | growth [13] | growth [14] [%] | growth [15] [%] | growth [16] [%] | growth [17] [%] | growth [18] | growth [19] | growth [20] |
| --- | --- | --- | --- | --- | --- | --- | --- | --- | --- | --- | --- | --- | --- | --- | --- | --- | --- | --- | --- | --- |
| CC(C)COc1nc2c(c(=O)n(C)c(=O)n2C)n1C | 98.5% | 94.5 | 105 | 99 | 105 | 93.7 | 101 | 106 | 104 | 109% | 111 | 98 | 121% | 108 | 126 | 98.5 | 112 | 91.8% | 67.2% | 108% |
| CCc1ncnc2c1ccn2C(C)c1ccc(OC)c(F)c1 (stereo not given) | 38.9% | 77.2 | 79.7 | 41.3 | 30.8 | 43.2 | 43.3 | 41.1 | 74.9 | 26.3% | 82.3 | 11.5 | 74.9% | 56.7 | 76.5 | 63.2 | 36 | 70.6% | 40% | 36.3% |
| O=S(=O)(NCCCNc1nccc(-c2c(-c3ccc(F)c(O)c3)nc3sccn23)n1)c1ccccc1 | 58.3% | 97.7 | 87.7 | 89.1 | 62.2 | 55.4 | 52.1 | 63.8 | 87.2 | 30.4% | 69 | 37.6 | 0.08% (active) | 47.2 | 26.4 | 74.4 | 92.6 | 88.2% | 19.6% | 12.6% |
| O=C1/C(=C/c2ccccc2Br)COc2ccc(O)cc21 | 92.5% | 100 | 93.8 | 88.9 | 95.3 | 104 | 31.3 | 86.4 | 73 | 100% | 69 | 11.9 | 84% | 73.9 | 101 | 86.1 | 99.1 | 80% | 99.2% | 73.3% |
| O=C(Nn1c2c(sc1=NC1CC1)C(=O)c1ccccc1C2=O)c1cc2ccc1CCc1ccc(cc1)CC2 | 9.63% (active) | 64.9 | 96 | 54.1 | 53.9 | 95.5 | 37.3 | 67.7 | 68.6 | 96.3% | 33.2 | 25.9 | -64.3% (active) | 15.4 | 53.7 | 45.2 | 79.6 | 5.17% (active) | -28.6% (active) | -21.8% (active) |
| COc1ccc(-c2noc(C(=O)O)c2-c2cc(OC)c(OC)c(OC)c2)cc1 | 39.9% | 54.1 | 48.9 | 36.6 | 14.8 | 54.9 | 17.3 | 43.4 | 33.1 | 6.75% (active) | 36.1 | 12.6 | 52.8% | 57.1 | 21.2 | 40.5 | 13.5 | 3.15% (active) | 45.4% | 11.7% |
| CC(=O)Oc1ccc(N2C(=O)C(Cl)=C(Nc3cccc(C(F)(F)F)c3)C2=O)cc1 | 100% | 92.1 | 98.6 | 96.9 | 102 | 99.7 | 86 | 93.9 | 95.7 | 93.4% | 101 | 90.4 | 102% | 95.3 | 87 | 94.3 | 102 | 96.5% | 97.1% | 105% |
